According to PubChem BioAssay AID1362 (SRMLSC, 2008):
Screen size: about 190,000 compounds; about 4,000 (2.1%) were called active. Cut-off read from the data, not from the text of the source: active = inhibition above about 58%; inactive = the rest, inconclusive results apart; tested in S. cerevisiae. The entries come from a sample that favours actives as a whole.

Assay: growth inhibition of WT strain, primary screen, mitochondrial fusion inhibitor project, WT and mutant strains, chemical genetic (AID 1362)
Conditions: mitochondrial fusion phenotypic screen, at 10 µM
[1] = WT strain, growth inhibition, stronger effect = higher value

Structure (SMILES) | inhibition [1] | inhibition (mutant strain inhibition) [%]
c1ccc(Nc2nc(-c3ccncc3)cs2)nc1 | 23.8% (inactive) | 27.6
Cc1cc(C(=O)CCl)c(C)n1CC1COc2ccccc2O1 (stereo not drawn) | 7.72% (inactive) | 25.4
Clc1cccc(N=C2NN=C(c3ccc4c(c3)OCCO4)CS2)c1 | 67.3% (active) | 17
CCOc1cc(NC(=O)CCl)c(OCC)cc1NC(C)=O | -12.2% (inactive) | 11.6
O=C(Nc1ccnc(-c2ccncc2)n1)c1cccs1 | -10.3% (inactive) | 11
COc1ccc(Br)cc1/C=N/NC(=O)c1cccc(S(=O)(=O)N2CCOCC2)c1 | 1.71% (inactive) | -16.2
COc1ccc(Cn2nnc3c(=O)[nH]c(C4CCN(C(=O)c5ccccc5Cl)CC4)nc32)cc1 | 94.1% (active) | 34.6
Cn1ccc(=NC=C(C#N)C#N)c2ccccc21 | -8.61% (inactive) | 4.44
Cc1ccc(-c2csc(NNC(=O)c3ccccc3)n2)cc1 | 9.24% (inactive) | 14
Cc1ccc(NC(=O)NNC(=O)c2sccc2-n2cccc2)cc1 | -13.1% (inactive) | -0.19
CCC(C(=O)OCC(=O)Nc1ccccc1-c1ccccc1)c1ccccc1 (stereo not drawn) | 70.9% (active) | -2.32
OCCC1CN(Cc2cccc(O)c2)CCN1CCc1ccccc1 (stereo not drawn) | 9.78% (inactive) | 8.67
NS(=O)(=O)c1ccc(NC(=O)COC(=O)c2c3c(nc4ccccc24)/C(=C\c2ccc4c(c2)OCO4)CCC3)cc1 | 17.8% (inactive) | -3.76
CN(C)S(=O)(=O)N1CCN(c2ccc([N+](=O)[O-])cc2)CC1 | -1.29% (inactive) | -1.53
CCc1[nH]nc(C(=O)N2CCCC(CNS(=O)(=O)c3cccs3)C2)c1C (stereo not drawn) | -19% (inactive) | 4.29
COc1ccc(-c2csc(NC(=O)c3ccc(N4C(=O)CCC4=O)cc3)n2)cc1OC | 7.99% (inactive) | 3.27
Cc1cccc2cc3c(N)c(C(=O)N4CCCc5ccccc54)sc3nc12 | 62.1% (active) | 57.1
CCn1ccnc1CN1CCCC(C(=O)c2ccc3c4c(cccc24)CC3)C1 (stereo not drawn) | 42.3% (inactive) | 36.2
COc1ccc(CC2(CO)CCN(Cc3cnn(C)c3)CC2)cc1 | 12.1% (inactive) | -0.62
COC(=O)CCNC(=O)c1ccc2[nH]c(C)c(C)c2c1 | 3.23% (inactive) | -1.22
CCOC(=O)/C(=C\c1ccc([N+](=O)[O-])cc1)C(=O)c1cc(C(C)=O)c(Nc2ccccc2)s1 | 84.2% (active) | 50.2
O=C(C1CCCO1)N1CCN(C(=S)Nc2cccc(Cl)c2)CC1 (stereo not drawn) | -4.05% (inactive) | 25.8
Cc1ccc2[nH]c(=O)c(CN(CC3COCCO3)C(=O)Nc3ccccc3C)cc2c1 (stereo not drawn) | -8.31% (inactive) | 8.92
COc1ccc(N2CCN(C(=O)COc3ccc4c(C)cc(=O)oc4c3)CC2)cc1 | -1.11% (inactive) | -11.1
